High-throughput results from PubChem BioAssay.
ATXN2 expr inh: reduces ATXN2 reporter expression in HEK-293 cells. HEK-293 ATXN2-luciferase reporter, luminescence, 24 h. Potency, µM (series often up to 57 µM), hits mostly inhibitors. 360,000 compounds, 0.72% hits; note: nearly all actives have a fitted effect of over 55% in size
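qHTS (up to 57 uM final) was run with 24 h compound exposure of reporter cells at 37 °C. Each well was multiplexed: SteadyGlo luminescence measured ATXN2-luciferase expression after a fluorogenic Gly-Phe-AFC viability readout (25 uM final).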
DRD3 antagonist: blocks the human D3 dopamine receptor | P35462 | D3R cells, DiscoveRx beta-arrestin luminescence, antagonist mode; stronger effect = lower value | max response, negative = inhibition, % | 360,000 compounds, 2.5% hits | AID 652054; in the data active = max response below about -50%; inconclusive = no clear call, values can overlap the other calls
Target sequence (P35462 whole entry, looked up): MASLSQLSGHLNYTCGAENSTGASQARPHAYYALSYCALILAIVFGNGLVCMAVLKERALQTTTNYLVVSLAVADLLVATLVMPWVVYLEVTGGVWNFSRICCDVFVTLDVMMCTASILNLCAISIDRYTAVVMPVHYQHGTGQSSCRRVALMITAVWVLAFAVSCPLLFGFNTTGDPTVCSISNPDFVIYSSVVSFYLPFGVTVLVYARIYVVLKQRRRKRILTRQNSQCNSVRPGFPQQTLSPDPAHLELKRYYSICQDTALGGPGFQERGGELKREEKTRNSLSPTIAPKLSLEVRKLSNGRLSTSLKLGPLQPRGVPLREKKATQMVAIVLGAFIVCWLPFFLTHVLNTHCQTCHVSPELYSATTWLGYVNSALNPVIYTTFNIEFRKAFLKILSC
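Cells expressing the human receptor were seeded at 1500 cells/well, incubated overnight at 37 degrees C in 5% CO2, then exposed to library compounds with dopamine controls for 90 minutes at 37 degrees C before luminescent detection.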
HepG2 viability: kills HepG2 cells in TGF-b inhibitor counter-screen. HepG2 CAGA-GFP viability, ATP luminescence, 18 h. Potency, µM (top dose mostly 46.1 µM), actives largely listed as cytotoxic. 410,000 compounds, 0.76% hits
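HepG2 CAGA-GFP cells (1000/well, DMEM with 1% FBS) received compound, then TGF-beta at 500 pg/mL final, and were incubated 18 hours at 37 degrees C. Viability was read by CellTiter-Glo luminescence. Media-only wells were set as complete cell-killing and DMSO as no toxicity.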
S2 tox: cell viability loss in ATXN counter-screen. S2 cells (HEK-293 line with an ATXN2-luciferase reporter) viability, CellTiter-Fluor protease fluorescence, 24 h. Potency, µM (doses to about 56.7 µM), actives largely listed as cytotoxic. 400,000 compounds, 0.49% hits. AID 651635; note: nearly all actives have a fitted effect of over 40% in size
DRD3 agonist: agonists of human D3 dopamine receptor; 410,000 compounds, 0.58% hits; max activation, %; P35462; D3R DiscoveRx beta-arrestin cells, luminescence, 90 min; in the data active = max activation above about 30%
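Cells at 1500/well, incubated overnight, then treated with pinned compounds (dopamine as control) for 90 min at 37 degrees C. DiscoveRx reagent added for 30 - 60 minutes at room temperature; luminescence read.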
TGFb SMAD3 inh: blocks TGF-b signaling. AID 588855. HepG2 CAGA-GFP TGF-b/SMAD3 reporter, GFP fluorescence, 18 h; TGF-beta stimulated, 500 pg/mL final. Potency, µM (titrated, usually from 46.1 µM), usual class: inhibitors. 410,000 compounds, 1.2% hits; note: nearly all actives have a fitted effect of over 65% in size
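Per well, imaged GFP fluorescence of HEPG2 CAGA-GFP cells gives the signal; cells get compound, then TGF-beta (500 pg/mL final), 18 h at 37 degrees C; %Activity versus -TGF-beta and +DMSO controls.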
Each line names hits and unclear results; the compound was inactive in the other large screens; ! = repeats disagree. Most compounds without a hit are left out; they make up all but 4.7% or so of the library. Unless noted, calls come from the whole dose curve; as a rule, active = well fitted curve in the direction sought with a large enough effect; inconclusive = small, poorly fitted or top-dose-only effect, or another doubt; inactive = no such curve, though single readings can be large; an effect the other way counts as inactive or inconclusive.

CCOc1ccc(CNCCc2ccc3c(c2)OCO3)cc1	DRD3 antagonist -86 (no result: ATXN2 expr inh)
CN1C[C@@H]2[C@@H]3C(=O)N(Cc4ccccc4)C(=O)[C@@H]3[C@](Cc3ccccc3)(C1=O)N2C(=O)c1ccc(F)cc1	TGFb SMAD3 inh inconclusive
COCCOCCO	none (no result: DRD3 antagonist, HepG2 viability, TGFb SMAD3 inh)
CNCC(=O)c1ccccc1	DRD3 antagonist -51, TGFb SMAD3 inh inconclusive
CCN(CC)P(=O)(/C=C(\Cl)c1ccccc1)/C=C(\Cl)c1ccccc1	none
BrCCc1ccccc1	DRD3 antagonist -99
CC(=O)OC1CC2(O)C3CCC4CC(O)CCC4(C)C3CCC2(C)C1C1=CC(=O)OC1 (stereo not given)	ATXN2 expr inh 0.32µM, S2 tox inconclusive, TGFb SMAD3 inh 2µM
Cc1ccc(-n2nc3c(N4CCC(C(=O)NCc5ccccc5Cl)CC4)nnc(C)c3c2C)cc1	ATXN2 expr inh inconclusive, TGFb SMAD3 inh inconclusive (no result: DRD3 antagonist)
CCN(CC)CCc1c[nH]c2ccccc12	none (no result: DRD3 antagonist, HepG2 viability, TGFb SMAD3 inh)
Cc1ccsc1C(=O)C1CCCN(Cc2ccccc2O)C1 (stereo not given)	DRD3 antagonist -53
Clc1ccc(Cn2ccnc2)cn1	none
Cc1cccc(N2C(=O)NC(=O)/C(=C\c3cc(C)n(-c4sc5c(c4C#N)CCCC5)c3C)C2=O)c1C	HepG2 viability 13µM, TGFb SMAD3 inh 7.1µM
O=C(CF)N(O)c1ccc(C=Cc2ccccc2)cc1	ATXN2 expr inh inconclusive, DRD3 antagonist inconclusive, S2 tox inconclusive, TGFb SMAD3 inh 7.1µM
CC(C)c1ccc(NC(=O)Cn2c(=O)oc3cccnc32)cc1	none
Cc1c(-c2ccc(Br)cc2)c(=O)oc2ccc(OC(=O)N3CCOCC3)cc12	TGFb SMAD3 inh inconclusive (no result: ATXN2 expr inh, DRD3 antagonist, S2 tox)
COc1ccc2cc1Oc1ccc(cc1)C[C@H]1c3cc(c(OC)cc3CCN1C)Oc1c(OC)c(OC)cc3c1[C@H](C2)N(C)CC3	ATXN2 expr inh inconclusive, S2 tox 25µM, TGFb SMAD3 inh inconclusive
COc1ccccc1C(=O)Nc1ccc2nc(SCC(=O)N(C)c3ccccc3)sc2c1	ATXN2 expr inh inconclusive, S2 tox inconclusive, DRD3 agonist 39 (no result: DRD3 antagonist)
CCOc1ccccc1CNCCc1ccc2c(c1)OCO2	none
COc1ccccc1N1CCN(C2CCN(C(=O)c3cccs3)CC2)CC1	DRD3 antagonist -63, S2 tox inconclusive
CN(Cc1cccc(-c2ccncc2)c1)C(=O)Oc1ccc([N+](=O)[O-])cc1	ATXN2 expr inh 25µM, S2 tox 32µM (no result: HepG2 viability, TGFb SMAD3 inh)
Cc1cccn2c(=O)c(/C=C(\C#N)c3nc4ccccc4s3)c(Oc3ccc(F)cc3)nc12	S2 tox inconclusive (no result: DRD3 antagonist)
COP(=S)(OC)Oc1cc(Cl)c(Cl)cc1Cl	none (no result: DRD3 antagonist, HepG2 viability, TGFb SMAD3 inh)
O=c1c(O)c(-c2ccc(O)c(O)c2)oc2cc(O)cc(O)c12	S2 tox inconclusive, TGFb SMAD3 inh inconclusive
COc1cc(CNCCc2c[nH]c3ccccc23)cc(OC)c1OC	S2 tox inconclusive (no result: ATXN2 expr inh)
Cc1ccccc1C(=O)Nc1ccc2nc(SCC(=O)N(C)c3ccccc3)sc2c1	S2 tox inconclusive, TGFb SMAD3 inh inconclusive (no result: DRD3 antagonist)
CC(=O)O[C@H]1C[C@H](O[C@H]2[C@@H](O)C[C@H](O[C@H]3[C@@H](O)C[C@H](OC4CC[C@@]5(C)C(CC[C@@H]6[C@@H]5CC[C@]5(C)[C@@H](C7=CC(=O)OC7)[C@@H](O)C[C@]65O)C4)O[C@@H]3C)O[C@@H]2C)O[C@H](C)[C@H]1O[C@@H]1O[C@H](CO)[C@@H](O)[C@H](O)[C@H]1O (stereo not given in full)	S2 tox inconclusive (no result: ATXN2 expr inh, DRD3 antagonist, HepG2 viability, TGFb SMAD3 inh)
CC[C@@H](O)C(C[C@@H](C)N(C)C)(c1ccccc1)c1ccccc1	S2 tox inconclusive (no result: ATXN2 expr inh, DRD3 antagonist, HepG2 viability, TGFb SMAD3 inh)
CC(=O)OC1CC(OC2C(O)CC(OC3C(O)CC(OC4CCC5(C)C(CCC6C5CCC5(C)C(C7=CC(=O)OC7)C(O)CC65O)C4)OC3C)OC2C)OC(C)C1OC1OC(CO)C(O)C(O)C1O (stereo not given)	TGFb SMAD3 inh 2µM
Cc1oc(-c2ccccc2Cl)nc1CN1C(=O)CN=C(c2ccccc2)c2ccccc21	DRD3 antagonist inconclusive, S2 tox inconclusive, TGFb SMAD3 inh 16µM
Cc1ccc(-c2nc(CN3C(=O)CN=C(c4ccccc4)c4ccccc43)c(C)o2)cc1	none (no result: DRD3 antagonist)
O=c1cc(-c2ccc(O)c(O)c2)oc2cc(O)cc(O)c12	S2 tox inconclusive, DRD3 agonist 43, TGFb SMAD3 inh inconclusive
O=C(CCl)c1ccc(Cl)cc1Cl	ATXN2 expr inh inconclusive, S2 tox 11µM! (no result: DRD3 antagonist, HepG2 viability, TGFb SMAD3 inh)
C[C@]12CC[C@H]3[C@@H](CCC4=CC(=O)CC[C@@]43C)[C@H]1CC[C@H]2OC(=O)CCC1CCCC1	none (no result: DRD3 antagonist, HepG2 viability, S2 tox, DRD3 agonist, TGFb SMAD3 inh)
c1ccc2c(CNC3CCCCCC3)c[nH]c2c1	ATXN2 expr inh 20µM, S2 tox 28µM, TGFb SMAD3 inh inconclusive
CCOC1=C2[C@@H](CN(S(=O)(=O)c3ccccc3C)[C@H]2c2ccc(Cl)cc2)[C@H]2C(=O)NC(=O)[C@H]2C1	DRD3 antagonist -72, S2 tox inconclusive
CCOc1ccccc1CN1C2CCC1CC(c1ccc(C)cc1)C2 (stereo not given)	DRD3 antagonist -70, S2 tox inconclusive, TGFb SMAD3 inh inconclusive
CN1CCCN(C(=O)COc2cccc(C(F)(F)F)c2)CC1	DRD3 antagonist -89
CC[C@H]1[C@@H]2C[C@H]3[C@@H]4N(C)c5ccccc5[C@]45C[C@@H](C2[C@H]5O)N3[C@@H]1O (stereo not given in full)	none (no result: ATXN2 expr inh, DRD3 antagonist, HepG2 viability, TGFb SMAD3 inh)
CC1OC(OC2C(O)CC(OC3C(O)CC(OC4CCC5(C)C(CCC6C5CCC5(C)C(C7=CC(=O)OC7)C(O)CC65O)C4)OC3C)OC2C)CC(O)C1O (stereo not given)	ATXN2 expr inh 0.32µM, S2 tox inconclusive, TGFb SMAD3 inh inconclusive
COc1cc2c3cc1Oc1cc(ccc1O)C[C@@H]1c4c(cc(OC)c(O)c4Oc4cccc(c4)C[C@@H]3N(C)CC2)CC[N+]1(C)C	none
